The target in experiment [1] is T1, Methionyl-tRNA synthetase, putative (Leishmania donovani (strain BPK282A1)) (UniProt E9BF75).
T1 sequence (whole entry): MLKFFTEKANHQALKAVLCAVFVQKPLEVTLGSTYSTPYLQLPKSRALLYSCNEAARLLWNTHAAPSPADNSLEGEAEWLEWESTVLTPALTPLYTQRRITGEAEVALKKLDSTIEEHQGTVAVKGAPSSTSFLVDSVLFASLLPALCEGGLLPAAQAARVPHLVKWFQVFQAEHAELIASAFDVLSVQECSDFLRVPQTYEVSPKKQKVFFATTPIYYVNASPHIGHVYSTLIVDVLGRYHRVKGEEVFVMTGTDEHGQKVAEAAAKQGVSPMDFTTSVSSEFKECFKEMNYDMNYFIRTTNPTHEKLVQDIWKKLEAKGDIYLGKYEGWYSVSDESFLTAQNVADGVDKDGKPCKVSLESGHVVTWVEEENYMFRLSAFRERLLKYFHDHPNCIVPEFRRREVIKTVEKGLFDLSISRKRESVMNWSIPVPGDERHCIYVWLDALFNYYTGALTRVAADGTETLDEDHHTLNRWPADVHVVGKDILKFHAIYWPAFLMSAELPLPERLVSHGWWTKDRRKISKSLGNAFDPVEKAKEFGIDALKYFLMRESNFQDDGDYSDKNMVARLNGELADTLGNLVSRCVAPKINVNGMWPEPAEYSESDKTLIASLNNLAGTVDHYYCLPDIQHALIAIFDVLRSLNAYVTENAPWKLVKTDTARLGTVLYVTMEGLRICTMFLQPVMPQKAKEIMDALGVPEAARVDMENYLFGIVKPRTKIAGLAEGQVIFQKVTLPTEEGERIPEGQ
Put plainly: Leishmania donovani Methionine tRNA synthetase (LdMetRS):v7. Dose response assay. Also on record: conc 80 nM, time 150 minutes. The class given is functional.

The target of experiment [2] is Protein translocase subunit SecA (Escherichia coli (strain K12)) (UniProt P10408). Nature of the experiment: Assay to Identify E. coli SecA ATPase Inhibitors. The class given is functional. The arrangement: scale not given: direction of the effect not stated beside the values. The following applies: 30 µM.
Sequence of Protein translocase subunit SecA (Escherichia coli (strain K12)) (P10408 whole entry): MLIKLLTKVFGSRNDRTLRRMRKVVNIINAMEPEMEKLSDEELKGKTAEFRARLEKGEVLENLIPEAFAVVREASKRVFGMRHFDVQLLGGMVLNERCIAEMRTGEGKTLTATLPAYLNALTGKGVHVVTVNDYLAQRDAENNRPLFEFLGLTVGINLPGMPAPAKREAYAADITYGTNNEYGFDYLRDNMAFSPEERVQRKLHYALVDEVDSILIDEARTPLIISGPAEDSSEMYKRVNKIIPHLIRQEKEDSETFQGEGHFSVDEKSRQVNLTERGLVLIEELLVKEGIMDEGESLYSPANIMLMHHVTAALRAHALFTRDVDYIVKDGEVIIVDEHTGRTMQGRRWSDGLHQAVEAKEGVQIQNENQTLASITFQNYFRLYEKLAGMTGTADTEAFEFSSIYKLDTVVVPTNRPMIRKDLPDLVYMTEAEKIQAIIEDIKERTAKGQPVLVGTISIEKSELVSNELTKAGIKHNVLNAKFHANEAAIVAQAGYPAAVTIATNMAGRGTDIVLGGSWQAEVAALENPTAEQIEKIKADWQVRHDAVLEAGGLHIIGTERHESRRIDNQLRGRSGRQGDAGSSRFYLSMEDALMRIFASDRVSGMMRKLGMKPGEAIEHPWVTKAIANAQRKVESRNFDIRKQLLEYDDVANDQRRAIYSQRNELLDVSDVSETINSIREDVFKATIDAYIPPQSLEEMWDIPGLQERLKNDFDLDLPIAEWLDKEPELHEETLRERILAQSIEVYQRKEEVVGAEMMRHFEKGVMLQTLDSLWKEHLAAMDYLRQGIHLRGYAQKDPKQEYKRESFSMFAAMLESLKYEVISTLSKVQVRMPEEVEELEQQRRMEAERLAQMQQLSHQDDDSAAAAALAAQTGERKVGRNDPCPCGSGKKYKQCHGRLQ
Experiment [3] addresses T2, Ubiquitin-activating enzyme e1, putative (Leishmania donovani (strain BPK282A1)) (UniProt E9BSI1).
T2 sequence (whole entry): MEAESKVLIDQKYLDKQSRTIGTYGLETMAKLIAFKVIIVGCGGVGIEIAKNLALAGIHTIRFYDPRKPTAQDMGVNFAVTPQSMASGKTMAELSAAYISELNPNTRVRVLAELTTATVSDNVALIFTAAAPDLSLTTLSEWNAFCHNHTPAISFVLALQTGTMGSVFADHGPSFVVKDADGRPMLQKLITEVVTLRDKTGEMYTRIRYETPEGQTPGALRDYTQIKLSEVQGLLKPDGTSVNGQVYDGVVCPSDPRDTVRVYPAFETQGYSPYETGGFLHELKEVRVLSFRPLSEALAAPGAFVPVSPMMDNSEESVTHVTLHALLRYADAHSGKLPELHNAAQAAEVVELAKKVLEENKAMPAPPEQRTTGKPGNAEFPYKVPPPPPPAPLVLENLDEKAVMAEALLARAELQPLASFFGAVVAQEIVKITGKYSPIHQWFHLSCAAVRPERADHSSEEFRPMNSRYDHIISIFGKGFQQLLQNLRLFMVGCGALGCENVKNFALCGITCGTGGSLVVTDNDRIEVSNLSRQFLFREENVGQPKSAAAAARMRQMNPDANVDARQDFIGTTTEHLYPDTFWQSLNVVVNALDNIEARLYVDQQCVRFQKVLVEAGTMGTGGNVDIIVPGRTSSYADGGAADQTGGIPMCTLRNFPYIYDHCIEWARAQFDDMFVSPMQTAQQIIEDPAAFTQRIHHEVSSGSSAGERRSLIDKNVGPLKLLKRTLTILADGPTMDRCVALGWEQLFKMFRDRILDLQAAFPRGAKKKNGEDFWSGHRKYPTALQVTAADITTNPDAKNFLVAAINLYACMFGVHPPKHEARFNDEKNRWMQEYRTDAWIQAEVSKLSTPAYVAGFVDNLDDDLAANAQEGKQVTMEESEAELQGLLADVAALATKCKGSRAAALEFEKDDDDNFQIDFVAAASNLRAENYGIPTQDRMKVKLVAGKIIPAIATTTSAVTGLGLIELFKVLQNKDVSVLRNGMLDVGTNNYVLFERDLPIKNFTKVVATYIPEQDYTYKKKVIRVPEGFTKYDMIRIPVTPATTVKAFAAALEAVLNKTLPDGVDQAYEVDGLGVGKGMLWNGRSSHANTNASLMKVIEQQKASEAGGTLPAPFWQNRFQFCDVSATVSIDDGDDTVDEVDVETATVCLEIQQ
Put plainly: Leishmania donovani Ubiquitin Activating Enzyme (LdE1). The class given is functional. The arrangement: scale not given: direction of the effect not stated beside the values. The following applies: 30 µM.

Experiment [4] concerns the target Sialic acid-binding Ig-like lectin 9 (Homo sapiens) (UniProt Q9Y336). Nature of the experiment: Hs-Siglec9 ALPHAscreen SOP 20170721. Also on record: scale not given: direction of the effect not stated beside the values. The following applies: 10 µM. (In Alpha technology, singlet oxygen from a donor bead excites a nearby acceptor bead.)
Another experiment deals with Trypanosoma cruzi. Nature of the experiment: Trypanosoma cruzi phosphomannomutase and mannose-1-phosphate guanylyltransferase assay. The experiment is classed as functional. Also on record: scale not given: direction of the effect not stated beside the values. The following applies: 10 µM.
Experiment [5] addresses T3, Arginase-2, mitochondrial (Homo sapiens) (UniProt P78540).
T3 sequence (whole entry): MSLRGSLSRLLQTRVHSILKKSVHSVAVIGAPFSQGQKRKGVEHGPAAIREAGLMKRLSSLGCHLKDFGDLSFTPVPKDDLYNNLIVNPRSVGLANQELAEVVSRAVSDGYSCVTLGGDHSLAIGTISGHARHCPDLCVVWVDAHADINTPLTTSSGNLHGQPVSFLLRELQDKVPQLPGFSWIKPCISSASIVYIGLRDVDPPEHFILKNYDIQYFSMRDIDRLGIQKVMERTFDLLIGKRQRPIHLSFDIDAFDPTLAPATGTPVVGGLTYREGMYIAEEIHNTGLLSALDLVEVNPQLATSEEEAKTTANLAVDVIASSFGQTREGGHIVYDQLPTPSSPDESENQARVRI
Nature of the experiment: in vitro enzyme assay to detect the production of urea directly proportional to the activity of Arginase II. The following applies: 33.3 µM. The experiment is classed as functional. Also on record: scale not given: in the data most compounds retested in dose-response had high values.

Experiment [6] concerns the target T4, Proteasome subunit beta (Trypanosoma cruzi) (UniProt O96673).
T4 sequence (whole entry): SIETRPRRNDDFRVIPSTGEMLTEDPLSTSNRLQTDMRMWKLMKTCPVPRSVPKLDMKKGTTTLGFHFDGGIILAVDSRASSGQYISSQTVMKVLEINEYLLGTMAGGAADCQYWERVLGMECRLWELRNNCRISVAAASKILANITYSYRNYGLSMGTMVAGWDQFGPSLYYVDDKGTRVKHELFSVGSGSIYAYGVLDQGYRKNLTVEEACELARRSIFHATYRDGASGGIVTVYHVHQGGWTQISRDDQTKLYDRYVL
Nature of the experiment: Trypanosoma cruzi proteasome chymotrypsin-like activity (TcProtChymo) assay. The experiment is classed as functional. The following applies: 9.37 µM. The arrangement: scale not given: in the data most compounds retested in dose-response had high values.

For another experiment, the species on record is Homo sapiens. Put plainly: To identify inhibition of the IFN signalling (Jak-Stat) pathway via expression of an eGFP reporter gene under the control of an IFN-stimulated response element (ISRE) containing MxA promoter. Also on record: scale not given: direction of the effect not stated beside the values. The following applies: 30 µM. The experiment is classed as functional. In general terms: A reporter such as luciferase makes a cellular process visible.

Experiment [7] deals with T5, Tyrosyl-tRNA synthetase, putative (Trypanosoma cruzi (strain CL Brener)) (UniProt Q4DSP6).
T5 sequence (whole entry): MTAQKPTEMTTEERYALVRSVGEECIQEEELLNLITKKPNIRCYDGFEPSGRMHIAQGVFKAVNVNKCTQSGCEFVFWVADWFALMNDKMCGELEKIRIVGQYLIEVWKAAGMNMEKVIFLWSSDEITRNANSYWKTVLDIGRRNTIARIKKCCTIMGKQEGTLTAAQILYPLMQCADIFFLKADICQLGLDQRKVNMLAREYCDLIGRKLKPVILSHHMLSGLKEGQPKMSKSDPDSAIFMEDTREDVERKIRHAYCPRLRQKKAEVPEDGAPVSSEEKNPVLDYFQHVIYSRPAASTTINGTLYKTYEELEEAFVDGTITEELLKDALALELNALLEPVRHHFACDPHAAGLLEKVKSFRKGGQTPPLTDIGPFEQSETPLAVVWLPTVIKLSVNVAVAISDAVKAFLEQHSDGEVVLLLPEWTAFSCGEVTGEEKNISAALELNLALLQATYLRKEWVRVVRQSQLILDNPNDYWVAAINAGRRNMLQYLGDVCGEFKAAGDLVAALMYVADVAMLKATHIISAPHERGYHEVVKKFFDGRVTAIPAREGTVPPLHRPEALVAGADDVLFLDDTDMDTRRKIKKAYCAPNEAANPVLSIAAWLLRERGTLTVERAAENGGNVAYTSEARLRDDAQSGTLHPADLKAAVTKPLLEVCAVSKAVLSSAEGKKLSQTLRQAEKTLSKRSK
Put plainly: Trypanosoma cruzi tyrosyl tRNA synthetase (TcYRS) _High Tyrosine SOP. The class given is functional. Also on record: scale not given: in the data most compounds retested in dose-response had high values. The following applies: 30 µM.

Experiment [8] addresses T5, Tyrosyl-tRNA synthetase, putative (Trypanosoma cruzi (strain CL Brener)). Put plainly: Trypanosoma cruzi tyrosyl tRNA synthetase (TcYRS) SOP. The following applies: 30 µM. The experiment is classed as functional. Also on record: scale not given: direction of the effect not stated beside the values.
In experiment [9] the target is Chromo domain-containing protein 1 (Saccharomyces cerevisiae (strain ATCC 204508 / S288c) (Baker's yeast)) (UniProt P32657). Put plainly: ScCHD-1 Enzyme Inhibition Assay. The experiment is classed as functional. The following applies: 30 µM. The arrangement: scale not given: in the data most compounds retested in dose-response had high values.
Sequence of Chromo domain-containing protein 1 (Saccharomyces cerevisiae (strain ATCC 204508 / S288c) (Baker's yeast)) (P32657 whole entry, the tested form may be a part): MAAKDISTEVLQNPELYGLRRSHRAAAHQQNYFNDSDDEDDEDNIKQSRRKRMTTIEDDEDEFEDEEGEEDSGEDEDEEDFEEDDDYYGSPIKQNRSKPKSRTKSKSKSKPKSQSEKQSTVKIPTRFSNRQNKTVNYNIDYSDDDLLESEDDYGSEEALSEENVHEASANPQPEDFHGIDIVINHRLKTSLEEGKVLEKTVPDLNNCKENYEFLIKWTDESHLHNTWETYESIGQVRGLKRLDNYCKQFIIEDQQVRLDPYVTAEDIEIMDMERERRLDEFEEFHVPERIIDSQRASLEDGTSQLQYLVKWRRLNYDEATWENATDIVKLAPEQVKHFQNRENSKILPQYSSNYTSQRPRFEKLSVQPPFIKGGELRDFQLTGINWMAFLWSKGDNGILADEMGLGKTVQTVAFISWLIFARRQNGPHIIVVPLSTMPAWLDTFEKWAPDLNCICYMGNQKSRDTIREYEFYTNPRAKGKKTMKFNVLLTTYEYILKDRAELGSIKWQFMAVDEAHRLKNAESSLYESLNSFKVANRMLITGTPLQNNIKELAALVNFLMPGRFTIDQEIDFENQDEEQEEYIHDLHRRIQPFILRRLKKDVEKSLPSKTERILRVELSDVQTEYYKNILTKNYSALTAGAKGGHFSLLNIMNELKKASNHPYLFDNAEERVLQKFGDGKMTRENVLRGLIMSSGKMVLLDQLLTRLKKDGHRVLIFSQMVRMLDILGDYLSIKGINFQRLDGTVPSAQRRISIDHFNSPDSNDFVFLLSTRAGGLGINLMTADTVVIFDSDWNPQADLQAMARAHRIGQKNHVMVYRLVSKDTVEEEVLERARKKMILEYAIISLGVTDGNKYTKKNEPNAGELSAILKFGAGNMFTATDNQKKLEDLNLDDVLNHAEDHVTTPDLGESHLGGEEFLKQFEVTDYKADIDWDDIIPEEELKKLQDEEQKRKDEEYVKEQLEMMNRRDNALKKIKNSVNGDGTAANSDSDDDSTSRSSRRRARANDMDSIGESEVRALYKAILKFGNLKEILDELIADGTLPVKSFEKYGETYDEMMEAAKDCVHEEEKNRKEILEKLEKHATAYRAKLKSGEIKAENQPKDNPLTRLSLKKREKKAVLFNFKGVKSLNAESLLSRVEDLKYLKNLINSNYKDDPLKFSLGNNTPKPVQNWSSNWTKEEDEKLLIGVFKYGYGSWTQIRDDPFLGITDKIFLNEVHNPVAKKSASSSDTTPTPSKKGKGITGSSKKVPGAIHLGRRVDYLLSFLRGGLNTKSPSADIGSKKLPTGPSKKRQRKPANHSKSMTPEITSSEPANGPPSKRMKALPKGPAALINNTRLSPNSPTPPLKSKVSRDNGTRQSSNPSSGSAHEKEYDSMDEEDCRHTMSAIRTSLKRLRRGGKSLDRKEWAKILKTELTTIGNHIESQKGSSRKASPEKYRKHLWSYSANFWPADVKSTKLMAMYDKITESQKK
In experiment [10] the target is AMP-activated protein kinase, AMPK (Homo sapiens) (UniProt P54646+O43741+P54619+Q9UGJ0+Q9Y478+Q13131+Q9UGI9). Nature of the experiment: AMP-dependent Kinase enzyme assay. An in vitro enzyme assay that detects ADP turnover that is directly proportional to AMPK activity. This uses naive AMPK that is activated during the assay with MK-8722. The experiment is classed as functional. The arrangement: scale not given: direction of the effect not stated beside the values. The following applies: 30 µM.

Structures are written as SMILES. For some assays here: Measured potencies and affinities stand elsewhere.

Sequence of Sialic acid-binding Ig-like lectin 9 (Homo sapiens) (Q9Y336 whole entry): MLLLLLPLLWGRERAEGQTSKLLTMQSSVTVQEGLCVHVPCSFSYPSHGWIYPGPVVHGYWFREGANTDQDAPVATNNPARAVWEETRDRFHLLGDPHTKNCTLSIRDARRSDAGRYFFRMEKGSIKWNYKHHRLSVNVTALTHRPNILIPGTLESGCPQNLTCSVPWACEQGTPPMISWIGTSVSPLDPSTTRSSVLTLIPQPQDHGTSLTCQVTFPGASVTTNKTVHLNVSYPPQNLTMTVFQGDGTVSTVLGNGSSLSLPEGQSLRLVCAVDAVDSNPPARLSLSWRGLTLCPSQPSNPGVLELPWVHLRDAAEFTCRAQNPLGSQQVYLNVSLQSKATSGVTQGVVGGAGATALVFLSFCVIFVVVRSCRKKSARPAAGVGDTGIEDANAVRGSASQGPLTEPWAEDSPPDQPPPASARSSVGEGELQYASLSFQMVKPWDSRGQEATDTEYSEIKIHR

With `O=C(NC1CC1)c1ccc2ccc(N3CCN(CC4CC4)CC3)n2c1`, the PXC50 stood at 4.49 in [1] (BOTTOM 0.467703885, HILLSLOPE 1.411799655, MAX_EFFECT 58.90736342, TOP 70.88537837); 4.18 in experiment [1] (BOTTOM 3.025092892, HILLSLOPE 1.100251625, MAX_EFFECT 63.9084507, TOP 101.8817942); 4.72 in experiment [1] (BOTTOM 3.903834548, HILLSLOPE 2.10176548, MAX_EFFECT 63.76811594, TOP 66.05792102); 4.45 in experiment [1] (BOTTOM -3.956247574, HILLSLOPE 1.036561065, MAX_EFFECT 73.83512545, TOP 100.0); 4.22 in experiment [1] (BOTTOM -4.174046537, HILLSLOPE 0.97706716, MAX_EFFECT 63.03630363, TOP 100.0). Also, the Percent Effect is 0.138% in [2]; 9.09% in [3]; 0.503% in experiment [4]; 7.69% in the experiment with Trypanosoma cruzi; -1.37% in [5]; 9.19% in [6]. Further, the Percent Effect is -15.1% in the experiment listed under Homo sapiens, 45.4% in [7], 22.5% in [8] and -3.97% in experiment [9].

On to `Fc1cccc(N2C[C@H]3CCN(c4cccnc4)C[C@H]3C2)c1`, for which the PXC50 in experiment [1] (MAX_EFFECT 35.84229391), in experiment [1] (MAX_EFFECT 42.57425743) and in experiment [1] (MAX_EFFECT 45.65217391) was less than 4 throughout. In addition, the Percent Effect in [2] was -5.24%; in [3] it was -27%; in experiment [10], 0.0628%; in experiment [4], -4.58%; with Trypanosoma cruzi, -1.95%; in experiment [5], -1.67%. Moreover, the Percent Effect in experiment [6] is 9.38%; in the experiment filed under Homo sapiens, 31.8%; in experiment [7] it was 23.8%; in [8], 25.6%; in [9], 3.63%.

These data come from ChEMBL document CHEMBL3988442, “University of Dundee, Small-Polar-MMV Screening Library” (2021).
